Compound activity as filed in PubChem.
ER stress surv: ER stress cell death inhibition | relative survival (cellular ATP), % at 15 µg/mL (by protocol) | 48,000 compounds, 0.33% hits | CSM14.1 thapsigargin ER stress survival, ATP luminescence;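 active = survival measured by cellular ATP above 50% at 15 µg/ml in the first screen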;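 also: cell death triggered by about 15 µM thapsigargin; ATP read 24 h after thapsigargin was added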
Each line names hits and unclear results; the compound was inactive in the other large screens. Only a selection was taken, and hits are over-represented in it overall.

Cc1cccc(C=Nc2ccc(O)cc2)c1	none
CN(C)c1ccc(/C=C(/c2ccccc2)c2nc3ccccc3[nH]2)cc1	none
COc1ccc(NC(=O)c2cc3nc(-c4ccc(Cl)cc4)cc(C(F)(F)F)n3n2)cc1OC	none
CCN(Cc1ccccc1)S(=O)(=O)c1c(C)cc(C)cc1C	none
CC(C)(C)c1cc(C(=O)N/N=C\c2ccc(Cl)cc2)n[nH]1	none
CCn1c2ccccc2c2cc(CN3CCN(C(=O)c4ccc([N+](=O)[O-])cc4)CC3)ccc21	ER stress surv 90.7
COc1ccc(C2CC(=O)C3=C(C2)Nc2ccccc2NC3c2ccc(Cl)c(Cl)c2)cc1OC (centres undefined)	none
COc1ccc(C2CC(=O)C3=C(C2)Nc2ccccc2NC3c2ccccc2C)cc1OC (centres undefined)	none
COc1ccc(/C=N/OCC(=O)N2CCN(C(c3ccccc3)c3ccccc3)CC2)cc1OC	ER stress surv 116.3
COc1ccc(CC(=O)N2CCN(c3cccc(Cl)c3)CC2)cc1OC	none
CCC(Oc1ccccc1)C(=O)N1CCN(C(c2ccccc2)c2ccccc2)CC1 (centres undefined)	none
COc1ccc(C2CC(=O)C3=C(C2)Nc2ccccc2NC3c2ccccc2C(F)(F)F)cc1OC (centres undefined)	ER stress surv 124.1
COc1ccc(C2CC(=O)C3=C(C2)Nc2ccccc2NC3c2ccc(OCc3ccccc3)c(OC)c2)cc1OC (centres undefined)	ER stress surv 125.1
CC1CCc2c(sc(NC(=O)c3cccc(F)c3)c2C#N)C1 (centres undefined)	none
Cc1ccc(S(=O)(=O)Oc2ccc(Br)cc2C=C2C(=O)NC(=O)NC2=O)cc1	none
CCc1ccc(-n2c(C)cc(C=C(C#N)C#N)c2C)cc1	none
O=C(CC1SC(=Nc2ccccc2)N(c2ccccc2)C1=O)Nc1ccccc1C(F)(F)F (centres undefined)	ER stress surv 64.6
CCOc1ccc(C(=O)Nc2nnc(SCC)s2)cc1	none
Cc1ccc(NC(=O)CC2SC(=Nc3ccccc3)N(c3ccccc3)C2=O)cc1 (centres undefined)	none
COc1ccc(C2CC(=O)C3=C(C2)Nc2ccccc2NC3c2ccc(C)c([N+](=O)[O-])c2)cc1OC (centres undefined)	none
COc1ccc(C2CC(=O)C3=C(C2)Nc2ccccc2NC3c2cc(OC)c(OC)cc2OC)cc1 (centres undefined)	none
COc1ccc(C(=O)N/C(=C/c2ccc(Br)cc2)c2nc3ccccc3[nH]2)cc1	none
O=C(c1ccc([N+](=O)[O-])cc1)N1CCN(Cc2cccnc2)CC1	none
COc1ccc(/C=C(/c2ccccc2)c2nc3ccccc3[nH]2)cc1	ER stress surv 51.1
COc1ccc(C2CC(=O)C3=C(C2)Nc2ccccc2NC3c2cccc3ccccc23)cc1OC (centres undefined)	none
COc1ccc(C2Nc3ccccc3NC3=C2C(=O)CC(C)(C)C3)cc1OCc1ccccc1 (centres undefined)	none
COC(=O)C1=C(C)NC(=O)CC1c1cc([N+](=O)[O-])ccc1Cl (centres undefined)	none
COc1cc(C(=O)N2CCN(Cc3cccc(Oc4ccccc4)c3)CC2)cc(OC)c1OC	none
COc1nccc(Nc2ccccc2)c1C#N	none
COc1ccc(CNC(=O)CSc2nc(-c3ccccc3)c(-c3ccccc3)[nH]2)cc1	none
COc1ccc(C(=O)N2CCN(Cc3cccc(Oc4ccccc4)c3)CC2)cc1OC	ER stress surv 52.9
CN(C)CCN(Cc1ccccc1)c1ccnc(N(C)C)c1C#N	none
CCC(=O)Nc1sc2c(c1C(=O)Nc1ccccc1Cl)CCC(C)C2 (centres undefined)	none
CCN(CC)CCSc1nc(O)c(C(C)C)c(=O)n1-c1ccccc1	none
O=C(c1ccc([N+](=O)[O-])cc1)N1CCN(Cc2cccc(Oc3ccccc3)c2)CC1	ER stress surv 68.7
Cc1ccc2c(NC(=O)c3ccccc3F)cccc2n1	none
Cc1cccc(CN2CCN(C(=O)c3ccc([N+](=O)[O-])cc3)CC2)c1	none
CCc1ccc(S(=O)(=O)N=Nc2c(O)n(CC)c3ccccc23)cc1	none
O=c1[nH]nc2c3cc([N+](=O)[O-])c(Cl)cc3n3c(c1-2)CCCCC3	none
COc1ccc(C2CC(=O)C3=C(C2)Nc2ccccc2NC3c2ccc(SC)cc2)cc1OC (centres undefined)	ER stress surv 112.2
O=C(CC1SC(=Nc2ccccc2)N(c2ccccc2)C1=O)Nc1ccc(F)cc1 (centres undefined)	none
COc1ccc(C(=O)N2CCN(Cc3cccc(C)c3)CC2)cc1OC	none
CCOc1ccc(CN2CCN(C(=O)c3ccc([N+](=O)[O-])cc3)CC2)cc1	none
O=C(c1ccncc1)N1CCN(Cc2cccc(Oc3ccccc3)c2)CC1	none
CN(C)c1nccc(N(Cc2ccccc2)Cc2ccccc2)c1C#N	ER stress surv 82.6
CCCOc1ccc(C2Nc3ccccc3NC3=C2C(=O)CC(c2ccc(OC)c(OC)c2)C3)cc1 (centres undefined)	ER stress surv 103.4
O=C1CC(c2ccccc2)CC2=C1C(c1ccc(Cl)c(Cl)c1)Nc1ccccc1N2 (centres undefined)	none
O=C(N/N=C\c1cccc(O)c1)C(=O)N/N=C/c1cccc(O)c1	none
